The source made the active and inactive calls. The calls were made as follows: active = hit-call score of the fitted dose curve at least 0.9, where 1 is the maximum; inactive = score below 0.9.
How the values were obtained:
Conditions in all cases: mRNA level, 48 h; actives raise or lower the signal
[1] = read-out: Lipase C (LIPC), LIPC (gene 3990); test: LTEA_HepaRG_LIPC: Life Technologies and Expression Analysis (LTEA) Assay for Lipase C (LIPC) using HepaRG (AID 2283514)
Method in brief: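 Read-out is LIPC transcript level by TaqMan qRT-PCR, normalized to three housekeeping genes, after 48 h chemical treatment of human HepaRG liver cells. Curves span eight concentrations topping at 100 uM; activity in either direction scored relative to 0.5% DMSO.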

[2] = read-out: Lipoprotein lipase (LPL), LPL (gene 4023); test: LTEA_HepaRG_LPL: Life Technologies and Expression Analysis (LTEA) Assay for Lipoprotein lipase (LPL) using HepaRG (AID 2283515)
Method in brief: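 Read-out is LPL transcript level by qRT-PCR, normalized to three housekeeping genes and fitted bidirectionally against the DMSO control. Human HepaRG cells received chemicals for 48 h at up to 100 uM.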

[3] = read-out: matrix metalloproteinase-10 (MMP10), MMP10 (gene 4319); test: LTEA_HepaRG_MMP10: Life Technologies and Expression Analysis (LTEA) Assay for matrix metalloproteinase-10 (MMP10) using HepaRG (AID 2283517)
Method in brief: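 Gain or loss of MMP10 mRNA is fitted relative to the 0.5% DMSO vehicle. The human hepatic line HepaRG receives a 48-hour serum-free exposure, in duplicate, with a maximum concentration of 100 uM.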

[4] = read-out: MYC, MYC (gene 4609); test: LTEA_HepaRG_MYC: Life Technologies and Expression Analysis (LTEA) Assay for MYC using HepaRG (AID 2283518)
Method in brief: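 Differentiated HepaRG cells exposed 48 h in serum-free induction medium to 8 concentrations (top 100 uM, half-log steps; 0.5% DMSO), duplicate. MYC mRNA measured by Fluidigm qRT-PCR, normalized to ACTB, GAPDH, POLR2A; bidirectional fit versus DMSO.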

[5] = read-out: matrix metalloproteinase-3 (MMP3), MMP3 (gene 4314); test: LTEA_HepaRG_MMP3: Life Technologies and Expression Analysis (LTEA) Assay for matrix metalloproteinase-3 (MMP3) using HepaRG (AID 2283519)
Method in brief: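 HepaRG, human; 48 h dosing, 8 conc. (max 100 uM, half-log), duplicate, 0.5% DMSO. Readout: MMP3 transcript by Fluidigm TaqMan qRT-PCR, ACTB/GAPDH/POLR2A-normalised. Gain or loss fitted vs DMSO.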

[6] = read-out: Paternally Expressed 10 (PEG10), PEG10 (gene 23089); test: LTEA_HepaRG_PEG10: Life Technologies and Expression Analysis (LTEA) Assay for Paternally Expressed 10 (PEG10) using HepaRG (AID 2283520);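 as to AC50: PEG10 transcript by qRT-PCR normalised to ACTB GAPDH and POLR2A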
Method in brief: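 Chemicals tested on HepaRG cells for 48 h, highest concentration 100 uM. PEG10 expression assessed by qRT-PCR relative to DMSO control.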

[7] = read-out: Nuclear factor NF-kappa-B p105 subunit (Homo sapiens) (UniProt P19838); test: LTEA_HepaRG_NFKB1: Life Technologies and Expression Analysis (LTEA) Assay for Nuclear Factor Kappa B Subunit 1 (NFKB1) using HepaRG (AID 2283521)
Method in brief: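 HepaRG, 48 h exposure; 8-pt half-log series from 100 uM in 0.5% DMSO; duplicates. Readout: NFKB1 mRNA by qRT-PCR (Fluidigm arrays), housekeeping-normalized. Gain/loss fit vs DMSO baseline.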

[8] = read-out: Protein phosphatase 2A (PPP2R4), PTPA (gene 5524); test: LTEA_HepaRG_PPP2R4: Life Technologies and Expression Analysis (LTEA) Assay for Protein phosphatase 2A (PPP2R4) using HepaRG (AID 2283522)
Method in brief: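 Gene-expression endpoint in HepaRG hepatic cells: 48 h treatment across eight half-log concentrations up to 100 uM in 0.5% DMSO. PPP2R4 mRNA by qRT-PCR, normalized to three endogenous control genes.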

[9] = read-out: Phosphatase and tensin (PTEN), PTEN (gene 5728); test: LTEA_HepaRG_PTEN: Life Technologies and Expression Analysis (LTEA) Assay for Phosphatase and tensin (PTEN) using HepaRG (AID 2283523)
Method in brief: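 Read-out is PTEN transcript level by multiplexed TaqMan qRT-PCR after 48 h chemical treatment of human HepaRG cultures in serum-free induction medium. Concentrations spanned 100 uM downward in half-log steps, 0.5% DMSO throughout; activity fitted in both directions against vehicle.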

[10] = read-out: solute carrier (SLC22A1), SLC22A1 (gene 6580); test: LTEA_HepaRG_SLC22A1: Life Technologies and Expression Analysis (LTEA) Assay for solute carrier (SLC22A1) using HepaRG (AID 2283524)
Method in brief: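 HepaRG (human liver line), 48 h dosing in serum-free induction medium; 8 conc., half-log down from 100 uM, 0.5% DMSO vehicle, duplicates. Endpoint: SLC22A1 mRNA, qRT-PCR, housekeeping-normalized; gain/loss fit vs DMSO.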

[11] = read-out: Pyruvate Dehydrogenase Kinase 4 (PDK4), PDK4 (gene 5166); test: LTEA_HepaRG_PDK4: Life Technologies and Expression Analysis (LTEA) Assay for Pyruvate Dehydrogenase Kinase 4 (PDK4) using HepaRG (AID 2283525)
Method in brief: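 In this multiplexed human HepaRG expression assay, cells are treated 48 h with test chemicals across an eight-point range starting at 100 uM. PDK4 mRNA changes, normalized to ACTB/GAPDH/POLR2A, are fitted in both directions relative to vehicle.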

[12] = read-out: NAD(P)H dehydrogenase [quinone] 1 (NQO1), NQO1 (gene 1728); test: LTEA_HepaRG_NQO1: Life Technologies and Expression Analysis (LTEA) Assay for NAD(P)H dehydrogenase [quinone] 1 (NQO1) using HepaRG (AID 2283526)
Method in brief: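 Human HepaRG hepatic cells received chemicals for 48 h in serum-free induction medium with 0.5% DMSO, up to 100 uM. Expression was assessed by TaqMan qRT-PCR against housekeeping controls and fitted bidirectionally against DMSO.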

[13] = read-out: Nuclear factor erythroid 2-related factor 2 (Homo sapiens) (UniProt Q16236); test: LTEA_HepaRG_NFE2L2: Life Technologies and Expression Analysis (LTEA) Assay for Nuclear factor erythroid 2-related factor 2 (NFE2L2) Transcription Factor using HepaRG (AID 2283527)
Method in brief: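 Transcript level of NFE2L2 is the read-out, measured by microfluidic TaqMan qRT-PCR and normalized to three housekeeping genes. Human HepaRG cultures received test chemical for 48 h at up to 100 uM in half-log steps. Gain or loss of signal is fitted relative to 0.5% DMSO.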

[14] = read-out: succinate dehydrogenase complex iron sulfur subunit B (SDHB), SDHB (gene 6390); test: LTEA_HepaRG_SDHB: Life Technologies and Expression Analysis (LTEA) Assay for succinate dehydrogenase complex iron sulfur subunit B (SDHB) using HepaRG (AID 2283528)
Method in brief: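 Readout is SDHB transcript level by qRT-PCR, normalised to three housekeeping genes and fitted bidirectionally against 0.5% DMSO vehicle. Human HepaRG cells were treated for 48 h at up to 100 uM.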

[15] = read-out: Signal transducer and activator of transcription 3 (Homo sapiens) (UniProt P40763); test: LTEA_HepaRG_STAT3: Life Technologies and Expression Analysis (LTEA) Assay for Signal transducer and activator of transcription (STAT3) using HepaRG (AID 2283529)
Method in brief: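 Read-out is STAT3 mRNA level by qRT-PCR, normalized to three housekeeping genes, in human HepaRG liver cells treated for 48 h. Concentrations ran from 100 uM downward in half-log steps; curves were fitted for gain or loss relative to 0.5% DMSO.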

[16] = read-out: solute carrier (SLCO1B1), SLCO1B1 (gene 10599); test: LTEA_HepaRG_SLCO1B1: Life Technologies and Expression Analysis (LTEA) Assay for solute carrier (SLCO1B1) using HepaRG (AID 2283530)
Method in brief: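 Differentiated human HepaRG cells were exposed for 48 h in serum-free induction medium to eight half-log concentrations, top 100 uM, in 0.5% DMSO. SLCO1B1 mRNA was measured by qRT-PCR, normalized to ACTB, GAPDH and POLR2A, and fitted bidirectionally against DMSO.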

[17] = read-out: sulfotransferase 2A1 (SULT2A1), SULT2A1 (gene 6822); test: LTEA_HepaRG_SULT2A1: Life Technologies and Expression Analysis (LTEA) Assay for sulfotransferase 2A1 (SULT2A1) using HepaRG (AID 2283531)
Method in brief: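 HepaRG human liver cells, 48 h exposure in serum-free induction medium to 8 half-log concentrations topping at 100 µM (0.5% DMSO), duplicate wells. SULT2A1 mRNA measured by TaqMan qRT-PCR, normalized to ACTB/GAPDH/POLR2A; bidirectional fit against DMSO.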

[18] = read-out: Transforming Growth Factor (TGFA), TGFA (gene 7039); test: LTEA_HepaRG_TGFA: Life Technologies and Expression Analysis (LTEA) Assay for Transforming Growth Factor (TGFA) using HepaRG (AID 2283532)
Method in brief: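 HepaRG (human liver line), 48 h exposure, 8 conc. half-log down from 100 uM, 0.5% DMSO vehicle, duplicates; serum-free induction medium. TGFA mRNA by TaqMan qRT-PCR, ACTB/GAPDH/POLR2A normalization; gain/loss fit vs DMSO.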

[19] = read-out: Transforming Growth Factor (TGFB1), TGFB1 (gene 7040); test: LTEA_HepaRG_TGFB1: Life Technologies and Expression Analysis (LTEA) Assay for Transforming Growth Factor (TGFB1) Transporter using HepaRG (AID 2283533)
Method in brief: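 Differentiated HepaRG cells exposed 48 hr in serum-free induction medium to eight half-log concentrations up to 100 uM (0.5% DMSO), duplicate; TGFB1 mRNA by TaqMan qRT-PCR normalised to ACTB, GAPDH, POLR2A; bidirectional fit against DMSO.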

[20] = read-out: MicroRNA 122 (MIR122), gene 406906; test: LTEA_HepaRG_MIR122: Life Technologies and Expression Analysis (LTEA) Assay for MicroRNA 122 (MIR122) using HepaRG (AID 2283516); also: the transcript read is the microRNA miR-122
Method in brief: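 HepaRG, 48 h exposure, 8-pt half-log from 100 uM, 0.5% DMSO; TaqMan qRT-PCR; bidirectional fit vs DMSO.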

Measured: AC50

Sequence of Signal transducer and activator of transcription 3 (Homo sapiens) (P40763 whole entry, looked up): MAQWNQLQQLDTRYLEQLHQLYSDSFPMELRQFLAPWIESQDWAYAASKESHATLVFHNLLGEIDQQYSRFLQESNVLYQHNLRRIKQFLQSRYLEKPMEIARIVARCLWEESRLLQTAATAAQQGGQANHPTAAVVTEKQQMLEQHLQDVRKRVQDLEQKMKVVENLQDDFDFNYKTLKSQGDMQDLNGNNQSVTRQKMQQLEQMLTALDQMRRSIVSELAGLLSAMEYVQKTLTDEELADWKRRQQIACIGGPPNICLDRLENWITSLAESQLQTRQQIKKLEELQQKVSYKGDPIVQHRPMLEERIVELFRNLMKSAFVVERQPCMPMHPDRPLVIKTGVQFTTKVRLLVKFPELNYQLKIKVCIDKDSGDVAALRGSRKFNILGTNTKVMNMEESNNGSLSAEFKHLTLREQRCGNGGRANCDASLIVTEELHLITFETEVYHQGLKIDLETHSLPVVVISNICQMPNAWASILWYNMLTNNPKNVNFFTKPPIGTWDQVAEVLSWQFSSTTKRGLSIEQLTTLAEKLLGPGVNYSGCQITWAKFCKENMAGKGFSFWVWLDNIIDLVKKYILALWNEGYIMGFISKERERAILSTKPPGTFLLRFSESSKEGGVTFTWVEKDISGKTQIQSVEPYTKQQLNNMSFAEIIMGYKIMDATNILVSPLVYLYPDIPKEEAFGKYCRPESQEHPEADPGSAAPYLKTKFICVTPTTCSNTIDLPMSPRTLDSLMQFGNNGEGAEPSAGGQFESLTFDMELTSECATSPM
Sequence of Nuclear factor NF-kappa-B p105 subunit (Homo sapiens) (P19838 whole entry, looked up): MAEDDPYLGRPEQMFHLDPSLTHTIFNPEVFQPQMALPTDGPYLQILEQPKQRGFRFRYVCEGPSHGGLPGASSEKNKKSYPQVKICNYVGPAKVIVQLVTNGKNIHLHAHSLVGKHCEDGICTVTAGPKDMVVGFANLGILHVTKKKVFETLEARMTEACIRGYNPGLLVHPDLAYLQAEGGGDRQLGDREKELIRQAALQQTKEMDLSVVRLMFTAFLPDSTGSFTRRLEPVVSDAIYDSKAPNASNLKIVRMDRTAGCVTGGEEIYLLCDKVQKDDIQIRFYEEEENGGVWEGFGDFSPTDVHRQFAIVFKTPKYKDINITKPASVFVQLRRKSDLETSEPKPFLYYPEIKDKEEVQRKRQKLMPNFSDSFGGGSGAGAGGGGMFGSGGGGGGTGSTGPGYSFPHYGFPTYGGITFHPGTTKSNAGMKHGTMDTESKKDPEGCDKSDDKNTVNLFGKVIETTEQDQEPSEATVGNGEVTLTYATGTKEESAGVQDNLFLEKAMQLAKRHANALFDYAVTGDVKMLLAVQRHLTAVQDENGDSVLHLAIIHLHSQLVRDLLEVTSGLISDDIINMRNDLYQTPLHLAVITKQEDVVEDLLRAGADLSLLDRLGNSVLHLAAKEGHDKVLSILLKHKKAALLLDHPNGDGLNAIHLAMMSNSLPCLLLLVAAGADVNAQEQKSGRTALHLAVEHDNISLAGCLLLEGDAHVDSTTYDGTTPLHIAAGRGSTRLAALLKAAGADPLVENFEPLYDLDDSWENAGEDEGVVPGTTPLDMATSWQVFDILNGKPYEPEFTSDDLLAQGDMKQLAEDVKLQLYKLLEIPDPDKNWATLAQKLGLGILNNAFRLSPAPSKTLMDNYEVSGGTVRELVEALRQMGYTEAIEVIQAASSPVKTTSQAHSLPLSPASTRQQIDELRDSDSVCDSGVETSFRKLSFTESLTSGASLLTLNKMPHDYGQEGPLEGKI
Sequence of Nuclear factor erythroid 2-related factor 2 (Homo sapiens) (Q16236 whole entry, looked up): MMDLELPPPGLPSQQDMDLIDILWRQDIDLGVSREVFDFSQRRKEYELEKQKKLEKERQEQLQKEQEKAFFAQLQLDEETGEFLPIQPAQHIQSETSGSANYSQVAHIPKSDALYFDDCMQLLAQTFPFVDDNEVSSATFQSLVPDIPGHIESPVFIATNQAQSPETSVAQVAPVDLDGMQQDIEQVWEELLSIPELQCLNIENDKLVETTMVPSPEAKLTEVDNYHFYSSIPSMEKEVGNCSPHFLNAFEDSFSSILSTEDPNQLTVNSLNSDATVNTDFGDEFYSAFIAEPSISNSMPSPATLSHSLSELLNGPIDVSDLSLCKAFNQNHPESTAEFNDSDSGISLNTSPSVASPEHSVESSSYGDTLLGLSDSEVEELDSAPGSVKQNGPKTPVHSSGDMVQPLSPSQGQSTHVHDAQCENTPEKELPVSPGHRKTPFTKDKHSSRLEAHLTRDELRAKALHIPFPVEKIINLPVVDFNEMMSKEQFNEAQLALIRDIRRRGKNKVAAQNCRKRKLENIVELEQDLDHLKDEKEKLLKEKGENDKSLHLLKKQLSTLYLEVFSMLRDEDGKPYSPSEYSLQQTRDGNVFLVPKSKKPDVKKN

Cn1cc[nH]c1=S
not listed: [20]
inactive: all other assays above

C=CCc1cc(S(=O)(=O)c2ccc(O)c(CC=C)c2)ccc1O
inactive: [7] | [8] | [12] | [13] | [14] | [15] | [18] | [19]
active: [2] 93.4 µM | [20] 82 µM | [3] 93.2 µM | [4] 90 µM | [5] 92.2 µM | [6] 71 µM | [9] 50 µM | [11] 81.1 µM | [16] 85.4 µM | [17] 81.2 µM

c1ccc(C(O[C@@H]2CCCN(CCc3ccc4c(c3)OCO4)C2)c2ccccc2)cc1
inactive: [2] | [3] | [14] | [15]
active: [1] 76.5 µM | [4] 83.4 µM | [5] 25.2 µM | [6] 13.1 µM | [8] 50 µM | [9] 79.6 µM | [11] 73.5 µM | [12] 78.9 µM | [13] 67.8 µM | [16] 86.5 µM | [17] 79.3 µM | [18] 77.1 µM | [19] 9.92 µM

CCCCN1C(=O)[C@@H]([C@H](O)C2CCCCC2)NC(=O)C12CCN(Cc1ccc(Oc3ccc(C(=O)O)cc3)cc1)CC2
active: [1] 3.67 µM | [2] 1.71 µM | [20] 3.52 µM | [3] 11.9 µM | [4] 7.67 µM | [5] 0.267 µM | [6] 1.01 µM | [8] 3.88 µM | [9] 2.98 µM | [11] 2.61 µM | [12] 4.6 µM | [13] 2 µM | [14] 1.56 µM | [15] 3.21 µM | [17] 3.91 µM | [19] 0.34 µM
inactive: [7] | [18]

c1ccc2cc3ccccc3cc2c1
not listed: [10] | [16]
inactive: all other assays above

c1ccc2c(c1)-c1cccc3c1c-2cc1ccccc13
active: [2] 5.49 µM | [4] 2.06 µM | [6] 8.43 µM | [8] 14.3 µM | [11] 8.2 µM | [14] 11.4 µM | [15] 6.57 µM | [16] 13.7 µM | [17] 16.8 µM | [18] 7.13 µM
inactive: [3] | [5] | [9] | [12] | [13] | [19]

CCCCCOC(C)=O
not listed: [1] | [10] | [20]
inactive: all other assays above

CC1(C)C(=O)N(Cl)C(=O)N1Cl
not listed: [1] | [7] | [16]
inactive: all other assays above

NC(N)=O
not listed: [1] | [16] | [20]
inactive: all other assays above

O=S(=O)(O)c1ccc(N=Nc2c(O)ccc3cc(S(=O)(=O)O)ccc23)cc1
not listed: [1] | [10] | [16]
inactive: all other assays above

CCCCCCCCCCCCCCCCOS(=O)(=O)O
active: [10] 38.6 µM | [11] 10.8 µM
not listed: [1] | [7] | [16] | [20]
inactive: all other assays above

CC(C)C(=O)Nc1ccc([N+](=O)[O-])c(C(F)(F)F)c1
active: [2] 85.7 µM | [20] 60.8 µM | [3] 50 µM | [4] 50 µM | [5] 79.6 µM | [6] 13.5 µM | [10] 45.4 µM | [11] 9.61 µM | [12] 50 µM | [13] 50 µM | [17] 79.6 µM | [18] 82.3 µM
inactive: [8] | [9] | [14] | [15] | [19]

CC(C)CCCCCCOC(=O)C1CCCCC1C(=O)OCCCCCCC(C)C (stereo unspecified)
active: [2] 9.92 µM | [17] 9.92 µM
not listed: [1] | [16] | [20]
inactive: all other assays above

CCCCCCCCCC
not listed: [1] | [10] | [20]
inactive: all other assays above

CCCc1ccccc1
not listed: [1] | [7] | [10] | [16] | [20]
inactive: all other assays above

Source: PubChem BioAssay (EPA / NIEHS)
